Here are results for 45 sequences from the supplement of paper PMC3545927.

This is one part of the list. How many sequences the whole screen found active is unknown.

This assay concerns the target furin, P09958. The assay is described as follows: furin cleavage Z-score vs untreated control; higher = more cleavage, active = 3.5 or more, inactive = 1 or less, 8 variable residues between constant flanks. In short, it runs like this:
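Furin-free reactions served as the baseline for the cleavage Z-score, which is the log read count lowess-adjusted and scaled by median absolute deviation. Counts came from released DNA, adapter-tagged by PCR and sequenced. Purified furin had cut 8-mer peptides fused to a cDNA oligonucleotide on magnetic beads during 7.5, 15 or 30 min at 1:10 enzyme:substrate.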
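Further: purified furin at 1:10 enzyme:substrate in 50 mM HEPES pH 7.5.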

Chain of furin, P09958 (P09958 whole entry, the tested form may be a part): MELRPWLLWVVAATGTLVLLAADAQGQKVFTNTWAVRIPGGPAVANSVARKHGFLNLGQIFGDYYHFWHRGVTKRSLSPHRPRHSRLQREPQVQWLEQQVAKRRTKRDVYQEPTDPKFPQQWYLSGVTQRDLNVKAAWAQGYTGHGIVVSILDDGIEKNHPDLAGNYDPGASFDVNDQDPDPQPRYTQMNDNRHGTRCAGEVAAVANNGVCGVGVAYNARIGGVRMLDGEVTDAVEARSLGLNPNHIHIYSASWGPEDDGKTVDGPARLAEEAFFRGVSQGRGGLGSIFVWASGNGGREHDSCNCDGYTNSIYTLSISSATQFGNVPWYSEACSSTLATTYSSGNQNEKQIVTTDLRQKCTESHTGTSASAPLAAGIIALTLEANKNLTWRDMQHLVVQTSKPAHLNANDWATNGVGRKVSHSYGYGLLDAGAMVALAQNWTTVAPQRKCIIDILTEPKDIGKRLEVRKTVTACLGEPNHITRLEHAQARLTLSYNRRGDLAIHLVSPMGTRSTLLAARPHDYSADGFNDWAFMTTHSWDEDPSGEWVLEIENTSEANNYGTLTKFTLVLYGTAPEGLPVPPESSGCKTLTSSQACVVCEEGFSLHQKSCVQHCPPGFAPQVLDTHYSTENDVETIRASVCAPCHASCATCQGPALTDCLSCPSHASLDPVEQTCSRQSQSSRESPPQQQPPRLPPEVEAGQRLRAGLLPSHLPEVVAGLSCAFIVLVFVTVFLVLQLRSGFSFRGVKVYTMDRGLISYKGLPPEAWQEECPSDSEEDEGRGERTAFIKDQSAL

As for CAEVVTSTHVAGNASASA [HC2235], the “furin cleavage Z-score” value by setting is: (7.5 min) -0.582 (inactive); (15 min) 0.167 (inactive); (30 min) -1.55 (inactive).

As to CAVCGDDLVVAGNASASA [HC1528], the “furin cleavage Z-score” value runs as follows: (7.5 min) -2.27 (inactive); (15 min) -1.44 (inactive); (30 min) -0.381 (inactive).

In the case of CADLVVICESAGNASASA [HC1530], the “furin cleavage Z-score” value reads like this: (7.5 min) 0.357 (inactive); (15 min) -1.48 (inactive); (30 min) 1.02.

Take CAPPGSVTVPAGNASASA [HC836]: the “furin cleavage Z-score” value runs as follows: (7.5 min) 0.584 (inactive); (15 min) 0.308 (inactive); (30 min) -0.638 (inactive).

On to CAKVVTSTWVAGNASASA [HC2154], for which the “furin cleavage Z-score” value is -1.02 (inactive) (7.5 min), 1.09 (15 min) and -1.67 (inactive) (30 min).

On to CATTPCMGSWAGNASASA [HC68], for which the “furin cleavage Z-score” value (7.5 min) was 1.12, the “furin cleavage Z-score” value (15 min) is 0.786 (inactive) and the “furin cleavage Z-score” value (30 min) is -0.593 (inactive).

In the case of CATTPCWGSWAGNASASA [HC67], the “furin cleavage Z-score” value was 0.261 (inactive) (7.5 min), 1.14 (15 min) and 1.23 (30 min).

With CATTPCIGSWAGNASASA [HC65], the “furin cleavage Z-score” value runs as follows: (7.5 min) 0.499 (inactive); (15 min) 3.77 (active); (30 min) 2.

Regarding CASDSRHSRQAGNASASA [FS-1612], the “furin cleavage Z-score” value was 0.00727 (inactive) (7.5 min), 0.0993 (inactive) (15 min) and 0.17 (inactive) (30 min).

Consider CAAMGRGKRQAGNASASA [FS-1184], for which the “furin cleavage Z-score” value reads like this: (7.5 min) 9.02 (active); (15 min) 8.89 (active); (30 min) 8.8 (active).

For the sequence CAGPGEGAVQAGNASASA [HC1114], the “furin cleavage Z-score” value was -0.225 (inactive) (7.5 min), -1.41 (inactive) (15 min) and -1.21 (inactive) (30 min).

For CAAGVAGALVAGNASASA [HC1089], the “furin cleavage Z-score” value runs as follows: (7.5 min) -0.652 (inactive); (15 min) -0.752 (inactive); (30 min) 0.946 (inactive).

On to CAALDRTKRQAGNASASA [FS-579], for which the “furin cleavage Z-score” value by setting is: (7.5 min) 11.8 (active); (15 min) 12.8 (active); (30 min) 11 (active).

For CAGKSRNKRQAGNASASA [FS-243], the “furin cleavage Z-score” value is, setting by setting: (7.5 min) 10.4 (active); (15 min) 10.6 (active); (30 min) 10.1 (active).

Consider CAEKTRHARQAGNASASA [FS-1520], for which the “furin cleavage Z-score” value was 8.09 (active) (7.5 min), 8.28 (active) (15 min) and 7.03 (active) (30 min).

Regarding CAEKRRSADIAGNASASA [FS-2630], the “furin cleavage Z-score” value was -0.771 (inactive) (7.5 min), -1.51 (inactive) (15 min) and -0.666 (inactive) (30 min).

Turning to CAHIDAHFLSAGNASASA [HC944], the “furin cleavage Z-score” value was -0.528 (inactive) (7.5 min), -1.68 (inactive) (15 min) and -0.674 (inactive) (30 min).

CAGCSFSIFLAGNASASA [HC246]: the “furin cleavage Z-score” value runs as follows: (7.5 min) -1.55 (inactive); (15 min) -1.86 (inactive); (30 min) 0.305 (inactive).

Take CAEVMTSTWVAGNASASA [HC2186]: the “furin cleavage Z-score” value runs as follows: (7.5 min) -0.944 (inactive); (15 min) -0.894 (inactive); (30 min) -0.0736 (inactive).

As to CALDQAETAGAGNASASA [HC827], the “furin cleavage Z-score” value is, setting by setting: (7.5 min) 0.305 (inactive); (15 min) 0.588 (inactive); (30 min) 0.353 (inactive).

CAEVGCHRPSAGNASASA [HC2356]: the “furin cleavage Z-score” value is 0.279 (inactive) (7.5 min), 0.829 (inactive) (15 min) and 0.483 (inactive) (30 min).

As for CAALVTPCAAAGNASASA [HC1375], the “furin cleavage Z-score” value runs as follows: (7.5 min) -0.826 (inactive); (15 min) -0.333 (inactive); (30 min) -1.48 (inactive).

As to CATIPCSGSWAGNASASA [HC1844], the “furin cleavage Z-score” value (7.5 min) is -0.402 (inactive), the “furin cleavage Z-score” value (15 min) is -1.52 (inactive) and the “furin cleavage Z-score” value (30 min) was -0.285 (inactive).

For CAGKKRRPVKAGNASASA [DV1], the “furin cleavage Z-score” value was 0.52 (inactive) (7.5 min), 1.23 (15 min) and 0.39 (inactive) (30 min).

For CAFTSRFKRQAGNASASA [FS-420], the “furin cleavage Z-score” value is 10.7 (active) (7.5 min), 10.3 (active) (15 min) and 8.02 (active) (30 min).

Turning to CAPRLRRKRQAGNASASA [FS-1243], the “furin cleavage Z-score” value is 10.3 (active) (7.5 min), 9.75 (active) (15 min) and 8.73 (active) (30 min).

Consider CASPSVRKRQAGNASASA [FS-1084], for which the “furin cleavage Z-score” value by setting is: (7.5 min) 1.65; (15 min) 1.54; (30 min) 0.547 (inactive).

Take CAGKSRRKRQAGNASASA [FS-1328]: the “furin cleavage Z-score” value is 11.6 (active) (7.5 min), 12.5 (active) (15 min) and 8.34 (active) (30 min).

In the case of CAVSVRRKRQAGNASASA [FS-516], the “furin cleavage Z-score” value (7.5 min) is 11.2 (active), the “furin cleavage Z-score” value (15 min) is 12.2 (active) and the “furin cleavage Z-score” value (30 min) is 9.86 (active).

For the sequence CATTPWSGSWAGNASASA [HC47], the “furin cleavage Z-score” value runs as follows: (7.5 min) -0.899 (inactive); (15 min) -0.0349 (inactive); (30 min) -1.02 (inactive).

As for CAVICCSMSYAGNASASA [HC2004], the “furin cleavage Z-score” value runs as follows: (7.5 min) -1.33 (inactive); (15 min) -0.628 (inactive); (30 min) 0.99 (inactive).

CAEKSRAKRQAGNASASA [FS-231]: the “furin cleavage Z-score” value is 9.72 (active) (7.5 min), 8.1 (active) (15 min) and 6.51 (active) (30 min).

Consider CANQVEGEVQAGNASASA [HC687], for which the “furin cleavage Z-score” value by setting is: (7.5 min) -1.48 (inactive); (15 min) -0.19 (inactive); (30 min) -1.34 (inactive).

For the sequence CARVPCHRPSAGNASASA [HC2313], the “furin cleavage Z-score” value is, setting by setting: (7.5 min) -0.0296 (inactive); (15 min) 0.363 (inactive); (30 min) -0.117 (inactive).

As to CARDVRSRRPAGNASASA [FS-1393], the “furin cleavage Z-score” value reads like this: (7.5 min) 0.0934 (inactive); (15 min) 0.513 (inactive); (30 min) 0.621 (inactive).

Turning to CAQKVRPRRWAGNASASA [FS-80], the “furin cleavage Z-score” value was 9.9 (active) (7.5 min), 11.7 (active) (15 min) and 9.5 (active) (30 min).

With CAFRVRSRRWAGNASASA [FS-328], the “furin cleavage Z-score” value by setting is: (7.5 min) 8.66 (active); (15 min) 9.61 (active); (30 min) 9.2 (active).

With CAQKDRARRPAGNASASA [FS-1605], the “furin cleavage Z-score” value (7.5 min) was 0.51 (inactive), the “furin cleavage Z-score” value (15 min) was -1.09 (inactive) and the “furin cleavage Z-score” value (30 min) is 0.363 (inactive).

As for CAFRNRNQRIAGNASASA [FS-235], the “furin cleavage Z-score” value was -0.28 (inactive) (7.5 min), -1.55 (inactive) (15 min) and 0.794 (inactive) (30 min).

Consider CAPLKRSVSLAGNASASA [FS-2876], for which the “furin cleavage Z-score” value is 0.317 (inactive) (7.5 min), 2.22 (15 min) and 2.88 (30 min).

Regarding CALRKLGVPPAGNASASA [HC1615], the “furin cleavage Z-score” value by setting is: (7.5 min) 0.313 (inactive); (15 min) 0.845 (inactive); (30 min) 0.629 (inactive).

On to CAPKSPPVPPAGNASASA [HC1320], for which the “furin cleavage Z-score” value is -0.644 (inactive) (7.5 min), 0.94 (inactive) (15 min) and -0.0681 (inactive) (30 min).

Regarding CAGLKRSVSRAGNASASA [FS-2477], the “furin cleavage Z-score” value is -0.266 (inactive) (7.5 min), -1.67 (inactive) (15 min) and 0.712 (inactive) (30 min).

As to CAKIKRSVSPAGNASASA [FS-2247], the “furin cleavage Z-score” value is 4.13 (active) (7.5 min), 3.63 (active) (15 min) and 4.32 (active) (30 min).

CAKAKRSVPPAGNASASA [FS-2540]: the “furin cleavage Z-score” value by setting is: (7.5 min) 9.65 (active); (15 min) 9.24 (active); (30 min) 7.46 (active).
